Reference: PubChem BioAssay (NCI)
Compounds without any hit were thinned out: in the full panel of roughly 83,000, 20% have a hit.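 48-hour exposure, single concentration, 96-well plates; percent growth endpoint where 0 means no net growth. Active: below 10.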 Active and inactive are the calls of the source.

How the values were obtained:
Assay in all cases: NCI-60 one-dose screen, 48 h (100 = growth as untreated, 0 = no growth, -100 = all killed)
Settings in all cases: 10 µM unless noted
HCT-15 colon = tested on: HCT-15 colon
HT29 colon = tested on: HT29 colon
SNB-75 CNS = tested on: SNB-75 CNS
SNB-19 CNS = tested on: SNB-19 CNS
PC-3 prostate = tested on: PC-3 prostate
UACC-62 melanoma = tested on: UACC-62 melanoma
LOX IMVI melanoma = tested on: LOX IMVI melanoma
SK-MEL-28 melanoma = tested on: SK-MEL-28 melanoma
SK-MEL-2 melanoma = tested on: SK-MEL-2 melanoma
EKVX NSCLC = tested on: EKVX NSCLC
SN12C renal = tested on: SN12C renal
UO-31 renal = tested on: UO-31 renal
TK-10 renal = tested on: TK-10 renal
ACHN renal = tested on: ACHN renal
CAKI-1 renal = tested on: CAKI-1 renal
A498 renal = tested on: A498 renal
CCRF-CEM leukemia = tested on: CCRF-CEM leukemia
MOLT-4 leukemia = tested on: MOLT-4 leukemia
SK-MEL-5 melanoma = tested on: SK-MEL-5 melanoma

Measured: growth

COc1cc(-c2nc(SCCC(C)C)nc(Nc3ccccc3Cl)c2C#N)cc(OC)c1OC
inactive: HCT-15 colon 93% | HT29 colon 89.1% | SNB-75 CNS 89.3% | SNB-19 CNS 98.9% | PC-3 prostate 81.4% | UACC-62 melanoma 81% | LOX IMVI melanoma 101% | SK-MEL-28 melanoma 98.8% | SK-MEL-2 melanoma 101% | EKVX NSCLC 93.3% | SN12C renal 90% | UO-31 renal 69.7% | TK-10 renal 125% | ACHN renal 97.1% | CAKI-1 renal 78.9% | A498 renal 85.3% | CCRF-CEM leukemia 92.1% | MOLT-4 leukemia 87.4%

Cc1nnc(NC(=O)c2nc(S(=O)(=O)Cc3ccc(F)cc3)ncc2Cl)s1
inactive: HCT-15 colon 11.1% | HT29 colon 23.8% | SNB-75 CNS 79.3% | SNB-19 CNS 92.8% | PC-3 prostate 71.4% | SK-MEL-5 melanoma 98.9% | UACC-62 melanoma 19.8% | LOX IMVI melanoma 13.6% | SK-MEL-28 melanoma 50.5% | SK-MEL-2 melanoma 89.5% | EKVX NSCLC 90.5% | SN12C renal 64.7% | UO-31 renal 73.6% | TK-10 renal 79% | A498 renal 115% | MOLT-4 leukemia 11.3%
active: CAKI-1 renal -86.3% | CCRF-CEM leukemia -43.3%

O=C(CSc1nnc2n1S(=O)(=O)c1ccccc1N2c1ccccc1)Nc1nc2ccc(F)cc2s1
active: UO-31 renal -15.4%
inactive: HCT-15 colon 104% | HT29 colon 104% | SNB-75 CNS 85.5% | SNB-19 CNS 99.6% | PC-3 prostate 89.5% | SK-MEL-5 melanoma 87.7% | UACC-62 melanoma 81.2% | LOX IMVI melanoma 85.8% | SK-MEL-28 melanoma 117% | SK-MEL-2 melanoma 56.8% | EKVX NSCLC 103% | SN12C renal 118% | TK-10 renal 125% | ACHN renal 91.3% | CAKI-1 renal 85.3% | A498 renal 122% | CCRF-CEM leukemia 127% | MOLT-4 leukemia 86.8%

CCCCCOc1ccc(C(=O)/C(Br)=C/C(=O)O)cc1
inactive: HCT-15 colon 89.1% | HT29 colon 105% | SNB-75 CNS 73.8% | SNB-19 CNS 98.8% | PC-3 prostate 99.6% | SK-MEL-5 melanoma 104% | UACC-62 melanoma 90.9% | LOX IMVI melanoma 86.4% | SK-MEL-2 melanoma 95.2% | EKVX NSCLC 103% | SN12C renal 102% | UO-31 renal 98.6% | TK-10 renal 125% | ACHN renal 94.3% | CAKI-1 renal 81.1% | A498 renal 86.2% | CCRF-CEM leukemia 80.5% | MOLT-4 leukemia 65.4%

C=C(C)[C@@H]1CC[C@]2(C(=O)OC)CC[C@]3(C)[C@H](CC[C@@H]4[C@@]5(C)C/C(=C/NC(N)=S)C(=O)C(C)(C)[C@@H]5CC[C@]43C)[C@@H]12
inactive: HCT-15 colon 92.8% | HT29 colon 71% | SNB-75 CNS 118% | SNB-19 CNS 97.1% | PC-3 prostate 67.6% | SK-MEL-5 melanoma 87.1% | UACC-62 melanoma 87.4% | LOX IMVI melanoma 90.2% | SK-MEL-28 melanoma 98.9% | SK-MEL-2 melanoma 103% | EKVX NSCLC 91.3% | SN12C renal 58.9% | UO-31 renal 73.4% | TK-10 renal 111% | ACHN renal 77.6% | CAKI-1 renal 66.4% | A498 renal 114% | CCRF-CEM leukemia 84.7% | MOLT-4 leukemia 70.3%

COc1ccc(-c2csc(NC(=O)CSc3nc(-c4ccccc4)cc(=O)[nH]3)n2)cc1
inactive: HCT-15 colon 70.9% | HT29 colon 85.9% | SNB-75 CNS 82.3% | SNB-19 CNS 70.1% | PC-3 prostate 66.5% | UACC-62 melanoma 58.7% | LOX IMVI melanoma 66% | SK-MEL-28 melanoma 90.6% | SK-MEL-2 melanoma 59.7% | EKVX NSCLC 58.1% | SN12C renal 80.3% | UO-31 renal 65.6% | TK-10 renal 78.9% | ACHN renal 63% | CAKI-1 renal 74.7% | A498 renal 64.7% | CCRF-CEM leukemia 57.9% | MOLT-4 leukemia 14.4%
active: SK-MEL-5 melanoma -16.5%

O=C1c2cccnc2C(=O)c2c1c(C(=O)NCCCN1CCCCC1)c1ccccn21
active: HCT-15 colon -71.8% | HT29 colon -1.92% | SNB-75 CNS -95.3% | SNB-19 CNS -72.8% | PC-3 prostate -18% | SK-MEL-5 melanoma -99.5% | UACC-62 melanoma -61.4% | LOX IMVI melanoma -71.4% | SK-MEL-2 melanoma -40.3% | EKVX NSCLC -100% | SN12C renal -65.1% | UO-31 renal -34.5% | TK-10 renal -1.12% | CAKI-1 renal -14.6% | A498 renal -78.1% | CCRF-CEM leukemia -25.6% | MOLT-4 leukemia -43.9%

N#CC1=C(N)Oc2c(sc3c(F)cccc23)C1c1ccc(F)cc1 (stereo unspecified)
active: HT29 colon 6.86% | SNB-75 CNS 6.01% | SK-MEL-2 melanoma -4.03%
inactive: HCT-15 colon 26% | SNB-19 CNS 27.3% | PC-3 prostate 28.7% | SK-MEL-5 melanoma 22.3% | UACC-62 melanoma 29.2% | LOX IMVI melanoma 32.2% | SK-MEL-28 melanoma 64% | EKVX NSCLC 47.3% | SN12C renal 42.4% | UO-31 renal 41.9% | TK-10 renal 35.8% | ACHN renal 46.6% | A498 renal 23.2% | CCRF-CEM leukemia 19.8% | MOLT-4 leukemia 18.4%

CC(=O)N1N=C(c2ccc(Nc3nc(Nc4ccc(Cl)cc4)nc(Nc4ccc(Cl)cc4)n3)cc2)CC1c1ccco1 (stereo unspecified)
inactive: HCT-15 colon 85.7% | HT29 colon 97.8% | SNB-75 CNS 112% | SNB-19 CNS 101% | PC-3 prostate 87.6% | SK-MEL-5 melanoma 75.9% | UACC-62 melanoma 89.9% | LOX IMVI melanoma 95.7% | SK-MEL-28 melanoma 111% | SK-MEL-2 melanoma 77.7% | EKVX NSCLC 97% | SN12C renal 90.3% | UO-31 renal 85.6% | TK-10 renal 110% | ACHN renal 98.8% | CAKI-1 renal 86.8% | A498 renal 107% | CCRF-CEM leukemia 92.4% | MOLT-4 leukemia 66%

Nc1c(C(=O)Nc2ccccc2Cl)sc2nc3c(cc12)C(O)CCC3 (stereo unspecified)
inactive: HCT-15 colon 30.5% | SNB-75 CNS 22.9% | SNB-19 CNS 41.6% | PC-3 prostate 36.8% | SK-MEL-5 melanoma 21.4% | UACC-62 melanoma 47.9% | LOX IMVI melanoma 45.5% | SK-MEL-28 melanoma 79.2% | SK-MEL-2 melanoma 36.5% | EKVX NSCLC 40.7% | SN12C renal 59.7% | UO-31 renal 56.9% | TK-10 renal 45.8% | ACHN renal 57.1% | CAKI-1 renal 49.6% | A498 renal 18% | MOLT-4 leukemia 38.9%
active: HT29 colon 6.13%

O=C(OCc1ccc2cccc(O)c2n1)N1CCN(C(=O)c2cc3cc(F)ccc3[nH]2)CC1
inactive: SNB-19 CNS 47.1% | A498 renal 17.5%
active: HCT-15 colon -36.4% | HT29 colon -70.4% | SNB-75 CNS -45.2% | PC-3 prostate -43.9% | SK-MEL-5 melanoma -79.6% | UACC-62 melanoma -93.8% | LOX IMVI melanoma -91.8% | SK-MEL-28 melanoma -91.2% | SK-MEL-2 melanoma -59.7% | EKVX NSCLC -87.8% | SN12C renal -90.8% | UO-31 renal -100% | TK-10 renal -97.1% | ACHN renal -99.8% | CAKI-1 renal -97.8% | CCRF-CEM leukemia 3.76% | MOLT-4 leukemia -16.9%

COC(=O)c1c2c(c(C)[n+]([O-])c1C)C(=O)C(NCc1ccc(Cl)cc1)=CC2=O
inactive: HCT-15 colon 39.6% | SNB-75 CNS 131% | SNB-19 CNS 84.4% | PC-3 prostate 33.5% | SK-MEL-5 melanoma 29.9% | LOX IMVI melanoma 45.8% | SK-MEL-28 melanoma 95.7% | SK-MEL-2 melanoma 83.4% | EKVX NSCLC 70.9% | SN12C renal 38% | UO-31 renal 79% | TK-10 renal 111% | ACHN renal 67.5% | CAKI-1 renal 76.3% | A498 renal 88.2% | CCRF-CEM leukemia 58% | MOLT-4 leukemia 72.8%
active: HT29 colon 9.34% | UACC-62 melanoma 6.15%

O=S(=O)(NCCCNc1nccc(-c2c(-c3ccc(F)c(O)c3)nc3occn23)n1)c1ccccc1
inactive: HCT-15 colon 103% | HT29 colon 73.6% | SNB-75 CNS 96.8% | SNB-19 CNS 113% | PC-3 prostate 79.1% | SK-MEL-5 melanoma 63% | UACC-62 melanoma 10.7% | LOX IMVI melanoma 39.6% | SK-MEL-28 melanoma 24.7% | SK-MEL-2 melanoma 31.9% | EKVX NSCLC 101% | SN12C renal 79.1% | UO-31 renal 75% | TK-10 renal 122% | ACHN renal 70.1% | CAKI-1 renal 96.5% | A498 renal 101% | MOLT-4 leukemia 78.2%

C#Cc1ccc(NC(=O)c2ccc(/C=C/C(=O)c3nccn3C)cc2)cc1
active: HCT-15 colon -44.4% | HT29 colon -17.3% | SNB-75 CNS -98.3% | SNB-19 CNS -78.9% | PC-3 prostate -56.2% | SK-MEL-5 melanoma -94.3% | UACC-62 melanoma -50.7% | LOX IMVI melanoma -93% | SK-MEL-28 melanoma -30.7% | SK-MEL-2 melanoma -30.4% | EKVX NSCLC -75.4% | SN12C renal -37.5% | UO-31 renal -98.8% | TK-10 renal -2.59% | ACHN renal -72.1% | CAKI-1 renal -81.6% | A498 renal -70.3% | CCRF-CEM leukemia -9.16% | MOLT-4 leukemia -10%

O=C1/C(=C/c2ccc(Cl)cc2)COc2ccc(O)cc21
active: LOX IMVI melanoma -42.6% | CCRF-CEM leukemia -5.84%
inactive: HCT-15 colon 29.3% | HT29 colon 15.3% | SNB-75 CNS 84.5% | SNB-19 CNS 82.1% | PC-3 prostate 69.8% | SK-MEL-5 melanoma 96.8% | UACC-62 melanoma 78.1% | SK-MEL-28 melanoma 96.8% | SK-MEL-2 melanoma 101% | EKVX NSCLC 95.5% | SN12C renal 69% | UO-31 renal 53.1% | TK-10 renal 100% | ACHN renal 80% | CAKI-1 renal 70.8% | A498 renal 100% | MOLT-4 leukemia 14.8%

CC1(C)CCC(S(=O)(=O)c2ccc3c(c2)/C(=N\O)c2cc(S(=O)(=O)N4CCC(O)(c5cccc(C(F)(F)F)c5)CC4)ccc2-3)CC1
active: HT29 colon -80.1% | SNB-75 CNS -98.2% | SNB-19 CNS -81.9% | PC-3 prostate -71.5% | SK-MEL-5 melanoma -92.7% | UACC-62 melanoma -84.9% | LOX IMVI melanoma -86.1% | SK-MEL-28 melanoma -71.7% | SK-MEL-2 melanoma -90.2% | EKVX NSCLC -33.4% | SN12C renal 3.73% | TK-10 renal -35.7% | ACHN renal -13.3% | CAKI-1 renal -37.7% | A498 renal -51.5% | CCRF-CEM leukemia -58.4% | MOLT-4 leukemia -69.2%
inactive: HCT-15 colon 16.3% | UO-31 renal 45.6%
